Source: PubChem (several laboratories)
An excerpt weighted towards active compounds, which were near 2.5% of everything screened.
PG9 binder – binders of HIV-1 gp120 antibody PG9, primary screen, biochemical, TR-FRET. HIV-1 gp120 / PG9 antibody interaction. TR-FRET gp120-PG9 antibody binding. inhibition, % at 6.7 µM. 360,000 compounds, 0.43% hits; in the data active = inhibition above about 8.5%
Granule exo inh – LAMP-1 surface exposure blockers, TALL-104 cells – cell-based, flow cytometry, MLPCN library, primary screen | 360,000 compounds, 0.66% hits | AID 651702, 2012 | TALL-104 LAMP-1 surface exposure; cells stimulated with thapsigargin and PMA | inhibition, % at 10 µM;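 active = inhibition above about 55%, limit read from the data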
rCAG RNA binder – binders of r(CAG) RNA repeats, primary screen, biochemical, fluorescence; 370,000 compounds, 1.3% hits; inhibition, % at 3 µM; r(CAG) RNA repeat, TO-PRO-1 dye displacement fluorescence;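 active = inhibition above the plate cutoff, the mean of all test compounds on that plate plus 3 SD, cut at about 35% in these data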;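 note: 0% = DMSO alone and 100% = 100 µM mitoxantrone as full dye displacement; higher means more dye released from RNA so lower well fluorescence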
ABCB6 inh MLPCN – ABCB6 transporter inhibitors, primary screen, K562-ABCB6 cells, flow cytometry, MLPCN library | K562-ABCB6 porphyrin accumulation, 1 h; hits give low values | AID 602162, 2011 | fluorescence ratio to DMSO, % at 10 µM | ATP-binding cassette sub-family B member 6 (Homo sapiens), Q9NP58 | 360,000 compounds, 0.19% hits;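 active = fluorescence ratio to DMSO below 75%, the collection mean minus 3 SD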;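 note: signal is porphyrin accumulated inside mitochondria; 100% equals median channel fluorescence of DMSO control wells; lower ratio means ABCB6 inhibition with less porphyrin fluorescence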
Target sequence (Q9NP58 whole entry, looked up): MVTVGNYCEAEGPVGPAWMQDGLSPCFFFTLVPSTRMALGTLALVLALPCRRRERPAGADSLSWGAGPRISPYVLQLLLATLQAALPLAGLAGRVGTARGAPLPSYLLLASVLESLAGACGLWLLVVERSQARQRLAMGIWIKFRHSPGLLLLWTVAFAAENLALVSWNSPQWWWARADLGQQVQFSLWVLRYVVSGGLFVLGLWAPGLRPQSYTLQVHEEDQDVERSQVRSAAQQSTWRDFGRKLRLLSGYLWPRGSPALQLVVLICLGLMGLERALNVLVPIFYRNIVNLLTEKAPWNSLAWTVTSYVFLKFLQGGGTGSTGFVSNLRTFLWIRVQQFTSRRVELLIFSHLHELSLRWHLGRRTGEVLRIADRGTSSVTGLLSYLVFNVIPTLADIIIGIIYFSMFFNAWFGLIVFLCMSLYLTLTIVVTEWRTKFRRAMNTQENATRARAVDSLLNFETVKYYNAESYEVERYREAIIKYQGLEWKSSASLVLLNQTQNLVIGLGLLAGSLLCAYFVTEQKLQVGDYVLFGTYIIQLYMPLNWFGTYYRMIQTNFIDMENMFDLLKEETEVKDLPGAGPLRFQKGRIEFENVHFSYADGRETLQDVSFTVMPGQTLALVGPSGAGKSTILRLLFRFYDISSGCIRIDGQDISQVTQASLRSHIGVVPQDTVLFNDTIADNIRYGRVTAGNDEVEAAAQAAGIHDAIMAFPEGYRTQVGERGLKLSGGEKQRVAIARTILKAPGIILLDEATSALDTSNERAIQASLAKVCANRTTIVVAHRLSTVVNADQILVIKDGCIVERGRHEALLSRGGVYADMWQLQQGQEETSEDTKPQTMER
rCAG binder conf – small molecules binding CAG repeat RNA – biochemical, fluorescence, confirmation; shares compounds with rCAG RNA binder; r(CAG) RNA repeat, TO-PRO-1 dye displacement fluorescence; inhibition, % at 3 µM; 4,300 compounds, 70% hits;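 active = inhibition above a per-plate cutoff, the mean inhibition of sample wells plus 3 SD, cut at about 35% in these data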;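 note: loss of TO-PRO-1 fluorescence as compound displaces dye from 1x1 AA loop RNA; 0% = DMSO only wells and 100% = 100 µM mitoxantrone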
DNA CAG counter – displacement of TO-PRO-1 from CAG DNA duplex, counter-screen for rCAG RNA repeat binder project, biochemical, fluorescence, TO-PRO-1 dye, d(CAG) DNA oligo; AID 652068, 2013; shares compounds with rCAG RNA binder; 4,300 compounds, 94% hits; inhibition, % at 3 µM; d(CAG) DNA oligo TO-PRO-1 dye displacement;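 active = inhibition above its plate's cutoff, the mean test-well inhibition plus 3 SD, cut at about 4.8% in these data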;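 note: 0% = DNA dye mix with DMSO and 100% = 100 µM mitoxantrone; hits displace the dye from DNA and so lower well fluorescence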
dCAG dye DR – inhibitors of DNA CAG/GTC TO-PRO-1 complex, dose response, counter-screen for rCAG RNA repeat binder project, biochemical, fluorescence, TO-PRO-1 dye. shares compounds with rCAG RNA binder. DNA CAG/GTC duplex TO-PRO-1 dye displacement fluorescence. IC50, µM. 250 compounds, 20% hits. AID 686960, 2013; in the data active = IC50 below about 10 µM
Numbers without * were called inactive; i = inactive; · = not tested or not shown.

SMILES	PG9 binder	Granule exo inh	rCAG RNA binder	ABCB6 inh MLPCN	rCAG binder conf	DNA CAG counter	others
O=C1C(=Cc2cccn2-c2ccccc2)C(=O)c2ccccc21	-3	-5	13	99	·	·
COc1ccccc1C(=O)NCCC(=O)NCC(c1ccccc1)N(C)C (stereo unspecified)	0	18	-6	98	·	·
COC(=O)Cn1c(=NC(=O)c2nc3ccccc3s2)sc2cc(S(C)(=O)=O)ccc21	-2	·	2	·	·	·
CCn1cc2nc(SCC(=O)Nc3ccc(OC)cc3OC)n(Cc3ccc(OC)cc3)c(=O)c2n1	2	20	7	97	·	·
O=C(O)CN1C(=O)/C(=C\c2cc(Br)ccc2OCc2ccc(F)cc2)SC1=S	-3	-8	81*	95	89*	61*
O=S(=O)(NC1=NCCCCC1)c1ccc2sc(NS(=O)(=O)c3ccc4ccccc4c3)nc2c1	0	-2	56*	103	63*	28*
N#C/C(C(=O)NCc1ccccc1)=C1/N=C(NC(=O)c2ccco2)c2ccccc21	-5	25	0	106	·	·
COc1cc(NC(=O)c2ccccc2)c(OC)cc1NC(=O)CN1C(=O)NC2(CCCCC2C)C1=O (stereo unspecified)	0	-2	7	97	·	·
CCC(C)[C@H](Nc1nc(-c2ccccc2)nc2c1oc1ccccc12)C(=O)O (stereo partly specified)	-1	4	74*	104	70*	32*	dCAG dye DR=i
COc1ccc(C(=O)Nc2nc(C)cs2)cc1S(=O)(=O)N1CCCC1	1	2	1	92	·	·
CCOc1cc(/C=N/N=C2/NC(=O)C(CC(=O)O)S2)ccc1OCc1ccc(Cl)cc1 (stereo unspecified)	0	1	60*	102	40*	10*
CCc1ccc([C@@H]2CC=C(C(=O)O)[C@H](c3ccc(C)cc3)N2S(=O)(=O)c2ccc(C)cc2)cc1	0	1	79*	98	82*	50*
O=C(O)C(Cc1ccccc1)N1C(=O)/C(=C/C=C/c2ccco2)SC1=S (stereo unspecified)	-2	-1	90*	86	92*	68*
O=C(O)c1ccc(Cl)c(S(=O)(=O)N(Cc2ccccc2)c2ccccc2Cl)c1	-1	-6	73*	103	68*	22*
c1coc(-c2nc(N=C3N=c4ccccc4=N3)[nH]c2-c2ccco2)c1	-1	1	39*	111	26	19*
CN(C)c1ccc2nc3ccc(=O)cc-3sc2c1	-452	1	35*	136	31	12*
Cc1[nH]c(=O)sc1C(=O)NCc1ccc([N+](=O)[O-])cc1	-1	6	1	99	·	·
Cc1noc(NS(=O)(=O)c2ccc(NC(=O)CCCOc3ccc(Cl)cc3Cl)cc2)c1C	-1	0	87*	99	73*	38*
Cc1c(C)n(Cc2ccc(-c3ccccc3C(=O)O)cc2)c2ccc(C(=O)N[C@@H](C)c3ccc(Br)cc3)cc12	·	·	77*	·	77*	38*
O=C(Nc1ccc(S(=O)(=O)Nc2nccs2)cc1)c1cccc(N2C(=O)c3ccccc3C2=O)c1	2	-14	69*	100	58*	23*
CCC(C)(O)c1[nH]c2ccc(C(=O)OC)cc2c1C (stereo unspecified)	-2	33	4	109	·	·
Nc1nonc1-c1nc2ccccc2n1CC(=O)N/N=C/c1ccc(-c2cccc(C(=O)O)c2)o1	0	-3	61*	96	46*	14*
O=C1/C(=C\c2cc([N+](=O)[O-])ccc2O)SC(=S)N1Cc1ccc(Cl)cc1	3	-7	54*	i	87*	74*
CC1CCN(c2ccc(C(=O)O)cc2NS(=O)(=O)c2ccc(F)cc2)CC1	·	·	20	·	·	·
COc1ccc(C(=O)O)cc1S(=O)(=O)Nc1cccc(C(F)(F)F)c1	1	1	2	106	·	·
SMILES	PG9 binder	Granule exo inh	rCAG RNA binder	ABCB6 inh MLPCN	rCAG binder conf	DNA CAG counter	others
COc1ccc(Cl)cc1N1C(=NC(=O)C2CCCO2)SC2CS(=O)(=O)CC21 (stereo unspecified)	-1	0	2	105	·	·
Cc1c(OC(C(=O)O)c2ccccc2)ccc2c3c(c(=O)oc12)CCC3 (stereo unspecified)	0	2	7	99	·	·
COc1ccc(S(=O)(=O)NC(=O)C2(C)CCN2C(=O)Cc2ccc(C(C)(C)C)cc2)cc1 (stereo unspecified)	-1	-4	42*	89	25	4.8*
O=[N+]([O-])c1c(NCCCO)cc(Sc2nc3ccccc3s2)c2nonc12	·	40	·	92	·	·
COc1ccc(Cc2nnc(SCC(=O)Nc3cc(Cl)ccc3C)[nH]c2=O)cc1	-1	14	45*	90	36*	8.2*
Cc1nnc(N/N=C/c2ccc(-c3ccc(Br)cc3)o2)n1N	-5	1	6	103	·	·
COc1ccc(CNS(=O)(=O)NCc2ccc(C)cc2)cc1	0	0	1	97	·	·
NC(Cc1ccc(Cl)cc1)c1csc(NC(=O)Nc2ccccc2)n1 (stereo unspecified)	2	8	38*	99	23	11*
CNc1ccccc(C(=O)/C=C/c2ccccc2OC)c1=O	-2	-1	26	115	·	·
CCc1ccc(-n2c(=S)sc3c(=O)[nH]c(SCC(=O)NC4CCCCC4)nc32)cc1	-1	2	9	100	·	·
O=C(Nc1ccccc1)N1CCN(S(=O)(=O)c2ccccc2)CC1	-1	-2	-2	99	·	·
CCN=c1scc(C)n1/N=C/c1cc(Br)c(O)c(Br)c1	-9	1	36*	99	42*	18*
CCOC(=O)C1=C(CC)Nc2ccccc2N/C1=N\S(=O)(=O)c1ccc(C(=O)OCC)cc1	-1	-7	41*	93	40*	9.1*
